Where “and” joins values, the source holds several entries; their conditions need not be identical. Equal values may be shown once. Results filed as inconclusive are left out. More than one record can exist for a structure, and the calls need not agree. Calls of active or inactive are those of the source. Rule for the calls: active = hit-call score of the fitted dose curve at least 0.9, where 1 is the maximum; inconclusive = response in the unintended direction; inactive = score below 0.9.
Assays:
[1] = target: rat Mineralocorticoid Receptor (MR), Nr3c2 (gene 25672) (UniProt P22199); experiment: NVS_NR_rMR: NovaScreen (NVS) Nuclear Receptor Binding Assay for rat Mineralocorticoid Receptor (MR) (AID 2283355)
Outline: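 Single-concentration duplicate screen (25 uM) of radioligand binding in adrenalectomized rat brain supernatant; scintillation detection 24 h after dosing. Positive and negative controls ran on each plate, and confirmed actives went to concentration-response.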

[2] = target: Estrogen receptor beta (Homo sapiens) (UniProt Q92731); experiment: OT_ER_ERbERb_0480: Odyssey Thera (OT) 8-hour HEK293T Protein-Complementation Assay for Estrogen Receptor-beta/-beta Homodimer (AID 2283357);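 note: active means signal gain over DMSO baseline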
Outline: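 Fluorescence gain from complemented reporter fragments on ER-beta LBD homodimer in HEK293T was quantified against DMSO controls after 8 h treatment, fixation in 4% formaldehyde and Draq5 staining.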

[3] = target: Retinoic acid receptor alpha (Homo sapiens) (UniProt P10276); experiment: NVS_NR_hRAR_Antagonist: NovaScreen (NVS) Nuclear Receptor Binding Assay for human Retinoic Acid Alpha Receptor Antagonism (RAR) (AID 2283358)
Outline: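 Chemicals were first tested in duplicate at 25 uM, then actives in concentration series, in a cell-free TR-FRET antagonist binding format. Measurements were taken 2 hours after dosing and loss of signal was evaluated against DMSO controls.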

[4] = target: human Peroxisome Proliferator-activated Receptor alpha (PPARa), PPARA (gene 5465) (UniProt Q07869); experiment: NVS_NR_hPPARa: NovaScreen (NVS) Nuclear Receptor Binding Assay for human Peroxisome Proliferator-activated Receptor alpha (PPARa) (AID 2283359);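 note: activity means loss of TR-FRET signal versus DMSO baseline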
Outline: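 One-hour incubation, cell-free extracted protein, TR-FRET binding readout; signal loss vs DMSO scored. Screen: 25 uM duplicates, confirmatory dose series for actives.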

PGR (gene 5241) = PGR (gene 5241) (UniProt P06401); experiment: NVS_NR_hPR: NovaScreen (NVS) Nuclear Receptor Binding Assay for human Progestron Receptor (PR) (AID 2283360);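 note: active means loss of bound radioligand signal versus DMSO baseline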
Outline: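 T47D lysate; tritiated or iodinated radioligand; scintillation count at 18 h. DMSO = negative control/baseline. Primary: 25 uM, duplicate. Secondary: concentration series for actives.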

[5] = target: Glucocorticoid receptor (Homo sapiens) (UniProt P04150); experiment: NVS_NR_hGR: NovaScreen (NVS) Nuclear Receptor Binding Assay for human Glucocorticoid Receptor (GR) (AID 2283363);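 for AC50: activity is loss of specific radioligand binding signal relative to DMSO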
Outline: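 Single-readout cell-free binding: radioligand plus extracted receptor, 16-hour dosing, filter radiodetection; 25 uM duplicate primary, concentration series secondary.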

[6] = target: Peroxisome proliferator-activated receptor gamma (Homo sapiens) (UniProt P37231); experiment: NVS_NR_hPPARg: NovaScreen (NVS) Nuclear Receptor Binding Assay for human Peroxisome Proliferator-activated Receptor gamma (PPARg) (AID 2283370)
Outline: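 Fluorescence polarization measures competitive binding to extracted PPARg in a cell-free format. Reading is taken at 2 h; activity is signal loss relative to DMSO. Screening at 25 uM in duplicate preceded confirmatory dose series.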

[7] = target: Estrogen receptor (Homo sapiens) + Estrogen receptor beta (Homo sapiens) (UniProt P03372+Q92731); experiment: OT_ER_ERaERb_1440: Odyssey Thera (OT) 24-hour HEK293T Protein-Complementation Assay for Estrogen Receptor-alpha/-beta Homodimer (AID 2283356);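 note: heteromer of ER alpha and ER beta binding domains; hits raise reporter fluorescence and both agonists and antagonists give an increase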
Outline: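 Heterodimerisation of ERα (aa 310-547) and ERβ (aa 263-489) ligand binding domains was tracked as fluorescence gain in stably transfected HEK293T cells following 24 h dosing, normalised to DMSO controls.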

[8] = tested on: guinea pig Dopamine Transporter (DAT), gene 100714898; experiment: NVS_TR_gDAT: NovaScreen (NVS) Transporter Assay for guinea pig Dopamine Transporter (DAT) (AID 2283369);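 note: active compounds lower bound radioligand signal relative to DMSO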
Outline: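 Test chemicals were incubated 2 h with guinea pig striatal membranes and a radioligand; bound label was separated by filtration and counted. Screening ran at 25 uM, followed by concentration-response testing to a 50 uM maximum.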

[9] = target: human Dopamine Transporter (DAT), SLC6A3 (gene 6531) (UniProt Q01959); experiment: NVS_TR_hDAT: NovaScreen (NVS) Transporter Assay for human Dopamine Transporter (DAT) (AID 2283374);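 note: activity means loss of bound radioligand signal relative to DMSO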
Outline: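 Extracted human SLC6A3 protein incubated 1 h with radioligand and test chemical; bound fraction separated on filters and counted. Single 25 uM duplicate screen preceded concentration-response follow-up; positive and negative controls on every plate.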

[10] = target: Androgen Receptor/SRC-1 Co-activator, AR (gene 367) (UniProt P10275); experiment: OT_AR_ARSRC1_0960: Odyssey Thera (OT) 16-hour HEK293T Protein-Complementation Assay for Androgen Receptor/SRC-1 Co-activator (AID 2283353);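 note: actives raise the signal above DMSO so potency reflects increased AR and SRC-1 complex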
Outline: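 Sixteen-hour cell assay: Venus halves fused to AR and SRC-1 in HEK293T report binding. Images at 488/635 nm give an N/C ratio in the 488 nm channel over ≥400 cells, analysed as signal increase over DMSO.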

[11] = target: Androgen Receptor/SRC-1 Co-activator, AR (gene 367) (UniProt P10275); experiment: OT_AR_ARSRC1_0480: Odyssey Thera (OT) 8-hour HEK293T Protein-Complementation Assay for Androgen Receptor/SRC-1 Co-activator (AID 2283354);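 note: hits raise the complementation signal above DMSO so AC50 marks enhancers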
Outline: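 After 8 h dosing, stably expressing HEK293T cells with split-Venus AR/SRC-1 fusions were imaged (488, 635nm). The 488nm N/C ratio per image gave the endpoint, analysed in the positive direction against DMSO.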

[12] = target: rat Androgen Receptor (AR), Ar (gene 24208) (UniProt P15207); experiment: NVS_NR_rAR: NovaScreen (NVS) Nuclear Receptor Binding Assay for rat Androgen Receptor (AR) (AID 2283366)
Outline: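 Actives from a duplicate single-concentration (25 uM) primary run went on to concentration series. Displacement of radioligand was counted by filtration and scintillation, 18 h post-dose, using prostate extracts from testosterone-pretreated rats, with DMSO as baseline.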

[13] = target: guinea pig Sigma Receptor, Non-selective Binding, SIGMAR1 (gene 100135589) (UniProt Q60492); experiment: NVS_OR_gSIGMA_NonSelective: NovaScreen (NVS) Nuclear Receptor Binding Assay for guinea pig Sigma Receptor, Non-selective Binding (AID 2283367)
Outline: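 Test chemicals were screened in duplicate at 25 uM, then in concentration series if active, against radioligand binding to guinea pig brain membranes; filtration and scintillation counting at 1 h measured remaining bound ligand.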

[14] = target: human Adenosine Transporter (Adot), SLC29A1 (gene 2030) (UniProt Q99808); experiment: NVS_TR_hAdoT: NovaScreen (NVS) Transporter Assay for human Adenosine Transporter (Adot) (AID 2283368)
Outline: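 Binding displacement on U937 extracted protein, read 1 h post-dose by filtration and scintillation counting. Primary duplicate test at 25 uM, then singleton concentration series with 50 uM top; DMSO baseline.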

[15] = target: rat Serotonin Transporter (SERT), Slc6a4 (gene 25553) (UniProt P31652); experiment: NVS_TR_rSERT: NovaScreen (NVS) Transporter Assay for rat Serotonin Transporter (SERT) (AID 2283375)
Outline: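 Steps: rat forebrain membranes dosed with chemical (25 uM duplicate primary; concentration series for actives); 1 h incubation; labelled ligand bound, filtered, counted by scintillation. Activity scored as signal loss vs DMSO.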

Measured: AC50

PGR (gene 5241), sequence (P06401 whole entry, looked up): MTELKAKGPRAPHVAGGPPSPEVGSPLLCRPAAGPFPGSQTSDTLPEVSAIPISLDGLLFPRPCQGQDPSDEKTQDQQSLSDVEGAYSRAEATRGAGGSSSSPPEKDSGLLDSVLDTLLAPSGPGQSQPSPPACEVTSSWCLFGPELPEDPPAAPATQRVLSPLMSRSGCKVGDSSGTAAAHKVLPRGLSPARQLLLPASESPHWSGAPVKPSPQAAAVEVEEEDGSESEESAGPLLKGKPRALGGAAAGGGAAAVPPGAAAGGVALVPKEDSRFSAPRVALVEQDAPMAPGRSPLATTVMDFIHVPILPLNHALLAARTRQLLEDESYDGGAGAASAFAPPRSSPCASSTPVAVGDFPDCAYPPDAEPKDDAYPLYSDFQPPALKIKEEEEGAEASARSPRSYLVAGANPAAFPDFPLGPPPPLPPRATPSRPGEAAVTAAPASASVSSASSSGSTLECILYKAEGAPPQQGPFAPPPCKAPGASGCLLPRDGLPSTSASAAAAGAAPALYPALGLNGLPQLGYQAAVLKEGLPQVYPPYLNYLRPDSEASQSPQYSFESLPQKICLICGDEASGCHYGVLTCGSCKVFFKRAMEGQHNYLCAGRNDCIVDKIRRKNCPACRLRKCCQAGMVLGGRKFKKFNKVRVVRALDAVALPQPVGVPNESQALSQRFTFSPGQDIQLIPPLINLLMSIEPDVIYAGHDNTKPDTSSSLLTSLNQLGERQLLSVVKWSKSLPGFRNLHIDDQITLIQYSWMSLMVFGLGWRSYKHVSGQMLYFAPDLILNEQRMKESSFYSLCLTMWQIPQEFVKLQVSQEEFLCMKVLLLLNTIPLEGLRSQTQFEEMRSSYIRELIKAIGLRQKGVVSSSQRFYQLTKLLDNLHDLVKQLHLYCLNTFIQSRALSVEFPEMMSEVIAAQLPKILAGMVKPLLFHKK
Glucocorticoid receptor (Homo sapiens), sequence (P04150 whole entry, looked up): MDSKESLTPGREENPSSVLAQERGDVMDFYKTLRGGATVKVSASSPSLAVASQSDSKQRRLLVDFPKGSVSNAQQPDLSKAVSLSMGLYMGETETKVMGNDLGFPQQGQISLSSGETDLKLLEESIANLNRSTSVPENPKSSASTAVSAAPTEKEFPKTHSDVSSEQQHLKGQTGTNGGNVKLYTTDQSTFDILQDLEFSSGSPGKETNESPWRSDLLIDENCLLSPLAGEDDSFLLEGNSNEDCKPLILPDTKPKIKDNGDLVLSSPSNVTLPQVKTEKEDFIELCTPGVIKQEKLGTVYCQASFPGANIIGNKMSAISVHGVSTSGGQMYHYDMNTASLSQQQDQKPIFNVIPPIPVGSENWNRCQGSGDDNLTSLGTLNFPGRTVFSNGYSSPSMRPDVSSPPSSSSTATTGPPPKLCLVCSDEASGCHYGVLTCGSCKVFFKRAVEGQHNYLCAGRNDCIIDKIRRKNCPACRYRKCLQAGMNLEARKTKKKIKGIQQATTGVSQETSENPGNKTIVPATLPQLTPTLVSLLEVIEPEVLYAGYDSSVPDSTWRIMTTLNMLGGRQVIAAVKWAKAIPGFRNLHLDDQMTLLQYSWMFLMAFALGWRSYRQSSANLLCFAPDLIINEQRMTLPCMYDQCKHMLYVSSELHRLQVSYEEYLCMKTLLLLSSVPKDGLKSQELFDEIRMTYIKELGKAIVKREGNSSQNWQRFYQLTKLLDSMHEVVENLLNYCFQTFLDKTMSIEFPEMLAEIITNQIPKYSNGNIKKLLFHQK
Peroxisome proliferator-activated receptor gamma (Homo sapiens), sequence (P37231 whole entry, looked up): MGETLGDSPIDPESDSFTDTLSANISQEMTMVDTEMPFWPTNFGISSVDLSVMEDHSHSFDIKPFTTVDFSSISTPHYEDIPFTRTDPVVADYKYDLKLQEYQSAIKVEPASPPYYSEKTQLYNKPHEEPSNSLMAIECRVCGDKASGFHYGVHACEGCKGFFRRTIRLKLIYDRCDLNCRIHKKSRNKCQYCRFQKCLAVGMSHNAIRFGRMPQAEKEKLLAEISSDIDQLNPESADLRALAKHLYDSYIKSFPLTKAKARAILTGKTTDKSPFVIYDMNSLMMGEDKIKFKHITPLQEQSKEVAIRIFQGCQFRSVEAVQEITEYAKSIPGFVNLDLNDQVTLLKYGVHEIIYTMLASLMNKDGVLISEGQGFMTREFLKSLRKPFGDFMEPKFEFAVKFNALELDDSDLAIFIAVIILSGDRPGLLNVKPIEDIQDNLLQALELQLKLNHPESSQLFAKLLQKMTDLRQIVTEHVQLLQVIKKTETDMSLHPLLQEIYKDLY
Retinoic acid receptor alpha (Homo sapiens), sequence (P10276 whole entry, looked up): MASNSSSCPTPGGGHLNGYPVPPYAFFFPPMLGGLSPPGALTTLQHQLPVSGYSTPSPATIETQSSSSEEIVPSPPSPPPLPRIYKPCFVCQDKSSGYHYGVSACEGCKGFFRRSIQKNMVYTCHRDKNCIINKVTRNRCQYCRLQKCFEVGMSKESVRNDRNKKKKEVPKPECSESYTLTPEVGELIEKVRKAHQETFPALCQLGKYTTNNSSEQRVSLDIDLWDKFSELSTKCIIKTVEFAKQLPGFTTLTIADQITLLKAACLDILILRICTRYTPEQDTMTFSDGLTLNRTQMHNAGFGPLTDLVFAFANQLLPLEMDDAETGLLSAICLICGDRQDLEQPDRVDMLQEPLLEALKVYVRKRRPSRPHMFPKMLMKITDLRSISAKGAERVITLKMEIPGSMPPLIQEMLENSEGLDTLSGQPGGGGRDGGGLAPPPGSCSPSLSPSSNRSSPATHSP
Androgen Receptor/SRC-1 Co-activator, AR (gene 367), sequence (P10275 whole entry, looked up, the tested form may be a part): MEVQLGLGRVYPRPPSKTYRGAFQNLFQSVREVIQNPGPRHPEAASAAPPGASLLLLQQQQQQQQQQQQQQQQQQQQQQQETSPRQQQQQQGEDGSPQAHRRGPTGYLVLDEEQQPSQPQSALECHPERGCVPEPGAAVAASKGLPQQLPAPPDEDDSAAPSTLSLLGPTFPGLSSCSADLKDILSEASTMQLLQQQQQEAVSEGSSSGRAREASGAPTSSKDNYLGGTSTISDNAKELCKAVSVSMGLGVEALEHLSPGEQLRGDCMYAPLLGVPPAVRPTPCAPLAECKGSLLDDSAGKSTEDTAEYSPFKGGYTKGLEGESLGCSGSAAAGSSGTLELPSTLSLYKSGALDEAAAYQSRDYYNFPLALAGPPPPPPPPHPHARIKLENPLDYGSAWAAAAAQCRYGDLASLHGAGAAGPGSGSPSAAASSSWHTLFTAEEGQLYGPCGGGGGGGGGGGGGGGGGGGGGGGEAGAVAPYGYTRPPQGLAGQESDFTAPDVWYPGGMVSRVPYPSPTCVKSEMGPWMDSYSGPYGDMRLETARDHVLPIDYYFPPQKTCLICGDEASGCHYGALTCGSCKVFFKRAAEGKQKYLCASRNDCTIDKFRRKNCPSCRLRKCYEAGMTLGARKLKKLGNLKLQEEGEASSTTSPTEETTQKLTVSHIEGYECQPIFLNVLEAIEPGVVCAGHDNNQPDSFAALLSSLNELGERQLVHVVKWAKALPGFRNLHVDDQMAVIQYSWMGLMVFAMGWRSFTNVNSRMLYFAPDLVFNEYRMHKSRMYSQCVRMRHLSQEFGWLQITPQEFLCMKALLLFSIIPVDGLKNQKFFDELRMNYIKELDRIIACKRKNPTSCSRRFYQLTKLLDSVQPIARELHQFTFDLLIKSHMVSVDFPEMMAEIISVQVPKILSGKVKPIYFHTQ
human Peroxisome Proliferator-activated Receptor alpha (PPARa), PPARA (gene 5465), sequence (Q07869 whole entry, looked up): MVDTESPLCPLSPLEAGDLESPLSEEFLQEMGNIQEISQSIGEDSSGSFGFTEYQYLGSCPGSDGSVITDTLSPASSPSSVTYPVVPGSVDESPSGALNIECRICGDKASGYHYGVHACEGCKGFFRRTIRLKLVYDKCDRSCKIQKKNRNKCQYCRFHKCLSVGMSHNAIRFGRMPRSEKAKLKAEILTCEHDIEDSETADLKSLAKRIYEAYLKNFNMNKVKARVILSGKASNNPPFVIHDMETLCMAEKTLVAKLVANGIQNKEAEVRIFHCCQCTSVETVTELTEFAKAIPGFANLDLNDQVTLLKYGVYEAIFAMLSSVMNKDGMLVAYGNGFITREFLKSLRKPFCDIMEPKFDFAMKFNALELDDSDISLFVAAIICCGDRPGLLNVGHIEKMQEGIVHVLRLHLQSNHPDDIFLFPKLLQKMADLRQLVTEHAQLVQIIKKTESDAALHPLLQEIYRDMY
Estrogen receptor beta (Homo sapiens), sequence (Q92731 whole entry, looked up, the tested form may be a part): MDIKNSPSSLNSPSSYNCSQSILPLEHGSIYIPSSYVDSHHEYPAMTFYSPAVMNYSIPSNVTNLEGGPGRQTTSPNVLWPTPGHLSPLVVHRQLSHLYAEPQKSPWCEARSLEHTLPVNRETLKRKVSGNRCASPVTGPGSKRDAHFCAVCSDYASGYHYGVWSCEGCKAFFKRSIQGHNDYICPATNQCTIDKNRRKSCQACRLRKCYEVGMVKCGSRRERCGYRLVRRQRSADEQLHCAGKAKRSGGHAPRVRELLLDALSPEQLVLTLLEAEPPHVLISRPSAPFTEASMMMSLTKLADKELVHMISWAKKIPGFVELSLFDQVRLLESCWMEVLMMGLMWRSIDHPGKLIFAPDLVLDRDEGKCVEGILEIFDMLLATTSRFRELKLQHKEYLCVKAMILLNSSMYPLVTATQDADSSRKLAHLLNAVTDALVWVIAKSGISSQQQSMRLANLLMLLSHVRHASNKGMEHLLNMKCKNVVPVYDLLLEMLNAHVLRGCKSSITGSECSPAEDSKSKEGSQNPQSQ
guinea pig Sigma Receptor, Non-selective Binding, SIGMAR1 (gene 100135589), sequence (Q60492 whole entry, looked up): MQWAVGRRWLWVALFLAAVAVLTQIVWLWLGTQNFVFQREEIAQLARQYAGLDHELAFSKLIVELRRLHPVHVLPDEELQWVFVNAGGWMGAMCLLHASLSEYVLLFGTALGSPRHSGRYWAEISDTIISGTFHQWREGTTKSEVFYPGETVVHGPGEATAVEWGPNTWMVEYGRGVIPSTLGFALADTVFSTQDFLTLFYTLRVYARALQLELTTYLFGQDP

O=C(O)Cc1cc(I)c(Oc2ccc(O)c(I)c2)c(I)c1
inactive: [1] | [2] | [3] | [6]
active: [4] 46.3 µM | PGR (gene 5241) 6.44 µM | [5] 561 nM [middle of 4 runs]

CCCCCc1ccc(N)cc1
active: [7] 18.9 µM and 27.8 µM and 42.5 µM | [2] 65.3 µM and 55.7 µM and 56.6 µM | [8] 25 µM | [9] 8.47 µM
inactive: [7] | [2] | [6]

OC12N=C(c3ccccc3)SC1Cc1cc(Cl)ccc12 (stereo unspecified)
inactive: [7] | [2] | [4]

COCC(C)OCC(C)OCC(C)O (stereo unspecified)
inactive: [10] | [11] | [7] | [2] | PGR (gene 5241)

Cc1c2ccccc2c(C)c2c1ccc1ccccc12
inactive: [2] | [4] | [6]
active: [10] 13.7 µM | [11] 11.6 µM | PGR (gene 5241) 15.6 µM | [5] 15.3 µM

Cc1cc(F)ccc1-c1cc(N2CC[C@@H](O)[C@H]2CO)ncc1N(C)C(=O)C(C)(C)c1cc(C(F)(F)F)cc(C(F)(F)F)c1
active: [10] 15.2 µM | [11] 23.6 µM | PGR (gene 5241) 0.401 µM | [5] 4.3 µM | [8] 8.3 µM
inactive: [7] | [2] | [12] | [6]

O=C(O)c1ccccc1-n1cc(C(=O)O)c(=O)c2cc(Nc3c(F)cc(F)cc3Cl)c(Cl)cc21
active: [5] 25 µM
inactive: [1] | [7] | [6]

Cc1occc1C(=O)Nc1ccc(C(=O)N2CCC(F)(F)/C(=C\C(=O)N3CCC(N4CCCCC4)CC3)c3ccccc32)cc1
inactive: [11] | [2]
active: [10] 32.3 µM | [7] 33.5 µM | [13] 2.93 µM | [14] 8.75 µM | [8] 7.8 µM

CN(C)c1ccc(C(=C2C=CC(=[N+](C)C)C=C2)c2ccc(N(C)C)cc2)cc1
inactive: [7]
active: [10] 0.273 µM | [11] 3.28 µM | [4] 14.7 µM | [5] 1.87 µM | [12] 6.51 µM | [13] 14.8 µM | [14] 7.35 µM | [8] 7.68 µM | [6] 1.4 µM | [9] 4.25 µM | [15] 7.04 µM

CN1C(=O)N(c2ccccc2Br)Cc2cnc(Nc3ccc4c(c3)OCC(CO)O4)nc21 (stereo unspecified)
inactive: [7] | [2] | [3] | [5]
active: [6] 25 µM

— PubChem BioAssay (EPA / NIEHS)
